Usually inhibition stands for the change of the read-out against control, counted positive when it falls.

Common to all, as to type: functional
For assay [1], the target named is Solute carrier family 2, facilitated glucose transporter member 1 (Homo sapiens) (UniProt P11166). Put plainly: ST_JUDE_LEISH: Cytotoxicity at 2uM final concentration against transgenic Leishmania Mexicana promastigotes LmGLUT1 that are glucose transport deficient and complemented with the human glucose transporter GLUT1. Activity is measured by DNA content using SYBR green in vitro.
Sequence of Solute carrier family 2, facilitated glucose transporter member 1 (Homo sapiens) (P11166 whole entry): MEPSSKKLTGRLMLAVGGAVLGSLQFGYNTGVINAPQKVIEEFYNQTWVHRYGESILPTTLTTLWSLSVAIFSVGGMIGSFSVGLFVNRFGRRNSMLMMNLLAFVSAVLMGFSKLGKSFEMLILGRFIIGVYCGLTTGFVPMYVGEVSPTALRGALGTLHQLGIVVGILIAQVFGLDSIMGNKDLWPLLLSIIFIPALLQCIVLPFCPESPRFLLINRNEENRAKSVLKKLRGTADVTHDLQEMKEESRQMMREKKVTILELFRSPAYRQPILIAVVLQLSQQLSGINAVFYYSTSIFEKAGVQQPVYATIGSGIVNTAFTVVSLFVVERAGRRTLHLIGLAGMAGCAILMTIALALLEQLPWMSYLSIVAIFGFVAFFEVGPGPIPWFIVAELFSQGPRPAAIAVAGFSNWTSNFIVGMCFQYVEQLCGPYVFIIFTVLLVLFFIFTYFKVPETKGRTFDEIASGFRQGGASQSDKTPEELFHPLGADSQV

In assay [2] the target is Hexose transporter 1 (Plasmodium falciparum) (UniProt O97467). The experiment in a line: ST_JUDE_LEISH: Cytotoxicity at 2uM final concentration against transgenic Leishmania Mexicana promastigotes LmPfHT that are glucose transport deficient and complemented with the Plasmodium falciparum hexose transporter. Activity is measured by DNA content using SYBR green in vitro.

Assay [3] deals with Glucose transporter (Leishmania mexicana) (UniProt O61059). The experiment in a line: ST_JUDE_LEISH: Cytotoxicity at 2uM final concentration against transgenic Leishmania Mexicana promastigotes LmGT2 that are glucose transport deficient and complemented with the L. Mexicana glucose transporter 2. Activity is measured by DNA content using SYBR green in vitro.

As for `CC(=O)Nc1ccc(C(=O)NC2CCN(c3ccnc4cc(Cl)ccc34)CC2)cc1`, the inhibition in assay [1] stood at 0.22%; in assay [2] it was 1.09%; in assay [3] it was 1.09%.
Take `O=C(Nc1nc(-c2ccccn2)cs1)c1ccc(S(=O)(=O)N2CCc3ccccc32)cc1`: the inhibition was 9.61% in assay [1], 15.1% in assay [2] and 2.63% in assay [3].
In the case of `O=C(N[C@H]1CCN(Cc2ccc(OC3CCN(Cc4ccccc4)CC3)cc2)C1)c1ccc(Cl)c(Cl)c1`, the inhibition in assay [1] was -0.36%; in assay [2], -1.3%; in assay [3], -1.06%.
On the same counts, the results for `COc1cc(NCC2(CNCc3cn(Cc4ccccc4)c4ccccc34)CCCCC2)nc2ccccc12` are -0.66%, -0.02% and -0.38%.
In the case of `COc1ccc2cc(-c3nc(-c4c(Cl)cccc4Cl)[nH]c3-c3ccnc(NCCCN4CCN(C)CC4)c3)ccc2c1`, the figures for the inhibition in assay [1], in assay [2] and in assay [3] were -1.11%, -1.01% and -5.14%, respectively.
`Cc1ccc(NC(=O)NC2CCN(c3ccnc4ccccc34)C2)cc1` (stereo not drawn): the inhibition in assay [1] was found to be 5.83%; in assay [2], 5.57%; in assay [3], 7.34%.
As to `O=C1CCCN1CCCNCc1cccc(-c2cccc(-c3nc4cc(C(F)(F)F)ccc4[nH]3)c2)c1`, the inhibition was 4.47% in assay [1], 3.94% in assay [2] and 4.37% in assay [3].
On the same counts, the results for `Cc1ccc(NC(=O)c2ccc(-c3cc4cc(Cl)c(Cl)cc4[nH]3)cc2)cc1OCCN1CCCC1` are -0.06%, -0.67% and 0.15%.
For the molecule `Cc1cc(=NN=Cc2ccccc2Cl)c2ccc(F)cc2[nH]1`, the inhibition in assay [1] turned out to be 6.47%; in assay [2] it was 6.14%; in assay [3], 3.93%.
On the same counts, the results for `N=C1N=C(N)NCN1OCc1ccc(Cl)c(Cl)c1` are 3.39%, 1.71% and -0.31%.
As to `CN(C)CCNC(=O)c1cc2c(-c3ccc(Cl)cc3)nn(C)c2s1`, the inhibition was 2.62% in assay [1], 2.13% in assay [2] and 1.3% in assay [3].
`COc1ccc(NC(=O)Nc2cccc(-c3cccc(-c4nc5cc(F)ccc5[nH]4)c3)c2)cc1`: the inhibition was 1.35% in assay [1], 1.38% in assay [2] and 0.62% in assay [3].
In the case of `O=c1cc(NCCCN(Cc2ccccc2)Cc2ccccc2)[nH]c2ccccc12`, the figures for the inhibition in assay [1], in assay [2] and in assay [3] were 0.48%, 4% and 5.36%, respectively.
Turning to `CCCC(C)NC(=O)[C@H](CC1CCCCC1)NC(=O)c1ccc(O)c(-c2ccc(OC)cc2)c1` (stereo partly drawn), the inhibition in assay [1] is 2.7%; in assay [2], 0.19%; in assay [3], 2.85%.
On the same counts, the results for `Cc1ccc(S(C)(=O)=O)cc1/C=C/C(=O)O` are 9.4%, 8.46% and 10.4%.
Take `COc1cccc(C(=O)Nc2ccc(Oc3ccc(Cl)cc3)cc2)c1`: the results for the inhibition in assay [1], in assay [2] and in assay [3] were -1.17%, -0.22% and -1.01%, respectively.
As to `N=C(N)Nc1ccc(NC(=O)Nc2ccc(NC(=N)N)cc2)cc1`, the inhibition in assay [1] amounted to 0.9%; in assay [2], 0.77%; in assay [3] it was 0.04%.
On to `Oc1ccc(-c2cc(COc3ccccc3C(F)(F)F)c(C3=CCNCC3)cc2COc2ccccc2C(F)(F)F)cc1`, for which the results for the inhibition in assay [1], in assay [2] and in assay [3] were 2.69%, 2.67% and -0.12%, respectively.
Take `CCC(CC)N1CCN(CC(=O)Nc2ccc([N+](=O)[O-])cc2C(=O)Nc2cccc(OC)c2)CC1`: the inhibition in assay [1] amounted to 3.1%; in assay [2], 1.8%; in assay [3], 1.35%.
Consider `Cc1ccc(NC(=O)Nc2ccc(Cl)cc2)cc1-c1ccc(C(=O)Nc2ccncc2)cc1`, for which the inhibition in assay [1] amounted to 2.15%; in assay [2], 1.58%; in assay [3] it was 0.65%.
With `CCCC(C)Nc1nc(C)cc(N[C@@H](CC(C)C)C(=O)Nc2ccc(OC)cc2)n1` (stereo partly drawn), the inhibition in assay [1] came to 3.3%; in assay [2], 3.9%; in assay [3], 1.36%.
Regarding `CCc1ccc(C2CCN(CCCCNC(=O)c3ccc(-c4ccc(C#N)cc4)cc3)CC2)c(OCCO)c1`, the inhibition turned out to be 0.42% in assay [1], 3.19% in assay [2] and 1.5% in assay [3].
For `Cc1ccc(OCCCCONC(=O)c2ccccc2)cc1`, in that order: 0.84%, -1.51% and -0.14%.
For the molecule `O=C(Nc1cccc(-c2nn3ccccc3c2-c2ccnc(Nc3ccc(Cc4ccncc4)cc3)n2)c1)c1c(F)cccc1F`, the figures for the inhibition in assay [1], in assay [2] and in assay [3] were 12%, 17.3% and 13.2%, respectively.
On to `COc1cc(OC)c(NC(=O)C2c3ccccc3C(=O)N(CC(C)C)C2c2cccs2)cc1Cl` (stereo not drawn), for which the inhibition in assay [1] is -4.11%; in assay [2] it was 2.33%; in assay [3] it was 5.96%.
For the molecule `COc1ccc(C(=O)NCCCCN2CCC(c3ccc4c(c3OC)CCCC4)CC2)cc1-c1ccc(C(F)(F)F)cc1`, the inhibition in assay [1] is -1.89%; in assay [2] it was 0.84%; in assay [3], -1.69%.
For `c1ccc(Oc2ccc(Nc3ccnc4cc(-c5cccc(CNCCN6CCOCC6)c5)ccc34)cc2)cc1`, the inhibition is -0.34% in assay [1], -0.08% in assay [2] and 1.68% in assay [3].
Take `CCOC(=O)c1ccc(-n2c(C)cc(C=C3SC(=Nc4ccccc4)N(C4CCCC4)C3=O)c2C)cc1`: the inhibition in assay [1] is 3.76%; in assay [2], 3.52%; in assay [3], 4.67%.
`CC(=O)N[C@H](C(=O)Nc1ccc(-c2ccc(-c3nc4cc(C(F)(F)F)ccc4[nH]3)s2)cc1)C(C)C`: the inhibition in assay [1] was 5.68%; in assay [2] it was 5.3%; in assay [3], 4.22%.
`c1cc(CNC2CCN(CC3CCCCC3)CC2)cc(-n2ccnc2)c1`: the inhibition in assay [1] is -0.57%; in assay [2], -0.48%; in assay [3], 1.45%.
For `FC(F)(F)c1ccc(N2CCCN(Cc3cccc(-c4ccccc4CNCc4ccc5c(c4)OCO5)c3)CC2)nc1`, in that order: 2.61%, -2.51% and -0.04%.
As to `O=[N+]([O-])c1cc2c(cc1C=NNc1nc(=Nc3ccccc3)[nH]c(=Nc3ccccc3)[nH]1)OCO2`, the figures for the inhibition in assay [1], in assay [2] and in assay [3] were 1.53%, 1.47% and -2.69%, respectively.
For `Fc1ccc(NC(S)=NN=Cc2ccccn2)cc1`, the inhibition in assay [1] was 4.22%; in assay [2], 2.09%; in assay [3], -1.91%.
`CN(C)Cc1c(O)ccc2oc(Cc3ccccc3)cc12`: the inhibition in assay [1] is -1.64%; in assay [2], -1.55%; in assay [3], -0.96%.
Turning to `CCC(CC)(Cc1ccccc1)NC(=O)[C@H](Cc1ccc(OC)c(OC)c1)Nc1ccc(C#N)c2ccccc12`, the inhibition came to 2.88% in assay [1], 2.31% in assay [2] and 3.47% in assay [3].
On to `Cc1noc(C)c1-c1ccc2c(Nc3ccccc3N3CCOCC3)c(C(=O)NCc3ccccc3)cnc2c1`, for which the inhibition stood at 8.19% in assay [1], 5.91% in assay [2] and 1.84% in assay [3].

The values above are taken from ChEMBL document CHEMBL3433997, “St. Jude Leishmania screening dataset” (2016).
